# PubChem BioAssay AID463173 (ICCB-Longwood Screening Facility, Harvard Medical School, 2010)
# In all, about 52,000 compounds went through this assay and about 1,700 (3.3%) were called active. Rule as the data show it: active = survival mostly below about 52% (no sharp cut-off); inactive = mostly above about 56%. Many of the other results were omitted from the sample, so actives are more common in it than they were.
# Test system: Wild type
# Test: growth inhibition of S. aureus wild type versus tarO mutant, primary screen, teichoic acid synthesis inhibitors, RN4220, OD600 (AID 463173)
# Settings: S. aureus RN4220 wild type/DeltatarO growth, OD600, 18 h, active compounds read low, screened at 18.75 µg/mL (by protocol)
row,SMILES,survival
1,CCC(C(=O)NC1CCCCC1)n1c(SCc2cccc(F)c2)nc2ccncc21 (stereo not drawn),124% (inactive)
2,COc1ccccc1Cn1cc(C(=O)c2ccc(C)cc2)c(=O)c2cc(C)ccc21,121% (inactive)
3,CC(NC(=O)c1ccccc1)c1n[nH]c(=S)n1C (stereo not drawn),109% (inactive)
4,CCN(Cc1ccccc1)C(c1cccnc1)c1nnnn1Cc1ccccc1 (stereo not drawn),106% (inactive)
5,O=C(NCCc1ccc(Cl)cc1)c1nc(-c2cccc(F)c2)n2c1CCCCC2,140% (inactive)
6,Cc1ccccc1CNC(=O)C(=O)NCC(c1ccco1)S(=O)(=O)c1ccccc1 (stereo not drawn),76% (inactive)
7,CC(C)(C)C1CCc2c(sc(NC(=O)c3ccccc3F)c2C(=O)N2CCCCC2)C1 (stereo not drawn),-3% (active)
8,CCc1cccc(NC(=O)Cn2c(C(=O)OC)cc3occc32)c1,83% (inactive)
9,Cc1ccc(C)c(NC(=O)C(CC(C)C)N2Cc3ccccc3C2=O)c1 (stereo not drawn),159% (inactive)
10,CCOc1ccc(S(=O)(=O)NCC(c2ccc(N(C)C)cc2)N2CCc3ccccc32)cc1 (stereo not drawn),22% (inactive)
11,Nc1ccc(-c2nc3c(Cl)cccc3[nH]2)cc1,125% (inactive)
12,O=C(Nc1ccc(-c2nc3ccccc3s2)c(O)c1)c1ccc(Br)cc1,85% (inactive)
13,Cc1cccc(-c2nc(SCc3ccc(Br)cc3)n3[nH]c(=O)cc3n2)c1,83% (inactive)
14,CCOc1ccccc1CNC(=O)CCn1ccc2cc(S(=O)(=O)N3CCC(C)CC3)ccc21,69% (inactive)
15,Cc1cc(C)cc(NC(=O)N2CCN(C(=O)c3nsc4ccccc34)CC2)c1,78% (inactive)
16,Cc1ccc(Cl)c2sc(N3CCN(C(=O)C4CC4)CC3)nc12,76% (inactive)
17,COc1ccc(C(=O)N2CCC(c3ccncc3)CC2)cc1OC,-6% (active)
18,COCCn1c(C)cc(O)c(C(c2ccccc2)N2CCN(C)CC2)c1=O (stereo not drawn),87% (inactive)
19,O=C(CN1C(=O)C2(SCC(=O)N2c2ccccc2)c2ccccc21)NCc1ccccc1Cl (stereo not drawn),97% (inactive)
20,CCc1ccc(NC(=O)c2cc3nc(-c4ccc(C)cc4)cc(C(F)(F)F)n3n2)cc1,60% (inactive)
21,Oc1c(C(c2ccccc2Cl)N2CCCC2)sc2nc(-c3ccco3)nn12 (stereo not drawn),82% (inactive)
22,Cc1cn2c(=O)cc(COC(=O)COc3ccc(F)cc3)nc2s1,81% (inactive)
23,CCOc1ccc(C(=O)c2cn(Cc3ccccc3OC)c3cc4c(cc3c2=O)OCCO4)cc1,80% (inactive)
24,COc1ccc(OCc2nc3ccccc3n2C(C)C)cc1,102% (inactive)
25,Cc1cc(C)c(Cn2c3ccccc3c3cnn(CC(=O)NC4CCCCCC4)c(=O)c32)c(C)c1,127% (inactive)

row,SMILES,survival
1,COc1ccc(Cn2nnc3c(=O)[nH]c(C4CCN(C(=O)c5ccc(C)cc5)CC4)nc32)cc1OC,53% (inactive)
2,Cc1cc(S(=O)(=O)N(C)CCc2ccccc2)ccc1-n1cnnn1,99% (inactive)
3,O=C(CSc1nc2nccnc2c(=O)n1CCc1c[nH]c2ccccc12)Nc1ccc(F)cc1,42% (inactive)
4,Cc1ccc(OCC(=O)Nc2ccc3nc(SCC(=O)N4CCCC4)sc3c2)cc1,91% (inactive)
5,Cc1c(Cl)cccc1Nc1nn2c(=O)c3ccc(C(=O)NCCC4=CCCCC4)cc3nc2s1,74% (inactive)
6,CCOC(=O)c1cc(S(=O)(=O)N2CCN(c3cccc(C)c3C)CC2)[nH]n1,72% (inactive)
7,COc1cccc(CNC(=O)Cn2c(=O)nc(-c3ccccc3F)c3cc(Cl)ccc32)c1,82% (inactive)
8,CCc1ccc(CNC(=O)CSc2c3c(nc4ccc(Cl)cc24)CCCC3)cc1,76% (inactive)
9,O=C(Cn1cc(S(=O)(=O)c2ccccc2)c(=O)c2cc3c(cc21)OCO3)Nc1ccc(Cl)cc1,65% (inactive)
10,CCCCn1cnc2cc(NCc3ccccc3Cl)ccc21,-16% (active)
11,Cc1cc(C)c2c(c1)NC(=O)C2(O)c1c[nH]c2ccccc12 (stereo not drawn),97% (inactive)
12,Cc1ccc(-n2c(=O)c3c(C)c(C(=O)N(C)C)sc3n(Cc3ccccc3C)c2=O)cc1C,73% (inactive)
13,O=C(NCCO)C(=O)NCC(c1ccc2c(c1)OCO2)N1CCOCC1 (stereo not drawn),59% (inactive)
14,Cc1ccc2scc(N3CCN(c4ccccc4)CC3)c(=O)c2c1,74% (inactive)
15,Cc1ccc2ncc(S(=O)(=O)c3ccccc3)c(N3CCCCC3C)c2c1 (stereo not drawn),0% (active)
16,CCCN(C(=O)c1sc2nc3n(c(=O)c2c1C)CCCC3)c1ccccc1C,80% (inactive)
17,O=C(CN1C(=O)C(c2ccc(F)cc2)=NC12CCCCCC2)Nc1ccc(F)c(Cl)c1,76% (inactive)
18,COc1ccccc1NC(=O)CSC1=Nc2ccccc2N=C(c2ccc(F)cc2)C1,71% (inactive)
19,CCCNS(=O)(=O)c1ccc(OCC(=O)NCc2ccccn2)cc1,122% (inactive)
20,CC(C)(C)CC(=O)NCC(c1ccc2c(c1)OCO2)N1CCOCC1 (stereo not drawn),73% (inactive)
21,COc1cccc(-c2nc(CS(=O)(=O)CC(=O)NCCc3ccc(OC)cc3OC)c(C)o2)c1,83% (inactive)
22,CCCCN(CCCC)c1nc(-c2ccccc2)nc2ccccc12,-3% (active)
23,Cc1ccc(C(C)C)c(OCC(=O)Nc2ccc3c(c2)nc(CCNC(=O)c2ccco2)n3C)c1,88% (inactive)
24,CC(C)(C)OC(=O)N1CCC(c2c(C(=O)NCCN3CCc4ccccc4C3)cnn2-c2ccc(F)cc2F)CC1,81% (inactive)
25,COc1ccc(F)cc1S(=O)(=O)NCC(c1ccco1)S(=O)(=O)c1cccs1 (stereo not drawn),81% (inactive)

row,SMILES,survival
1,CCCN(CCC)CCNC(=O)c1cc(-c2ccc(Br)s2)nc2ccccc12,80% (inactive)
2,Cc1ccc(-c2nnc(SCC(=O)c3ccc(Cl)cc3)n2-c2ccccc2)cc1,94% (inactive)
3,COC(=O)c1ccccc1NC(=O)COC(=O)c1ccco1,108% (inactive)
4,COC(=O)c1ccc([C@@H]2Nc3c(cccc3C(F)(F)F)[C@@H]3C=CC[C@@H]32)cc1,3% (active)
5,CCOc1ccc(OCC)c(NC(=O)c2cnn(-c3ccc(F)cc3)c2C2CCN(C(=O)OC(C)(C)C)CC2)c1,14% (active)
6,CCc1ccc(C2C(C(=O)Nc3ccccc3C)=C(C)Nc3nc(SCc4cccc(OC)c4)nn32)cc1 (stereo not drawn),146% (inactive)
7,CCc1ccc(-n2nc(C)c3c(C(=O)Nc4cccc(C(F)(F)F)c4)cc(C)nc32)cc1,-3% (active)
8,CC(C)S(=O)(=O)c1oc(-c2ccc(F)cc2)nc1S(=O)(=O)c1ccc(F)cc1,26% (inactive)
9,COc1ccc(NC(=O)CSc2nc(-c3ccc(OC)c(OC)c3)[nH]c2-c2ccc(C)cc2)cc1,139% (inactive)
10,COc1ccc(/C=C\c2onc(C)c2S(=O)(=O)N2CCC(C(=O)Nc3ccc(C)c(F)c3)CC2)cc1,93% (inactive)
11,CCC12C=CCN3CCC4(c5ccc(OC)cc5NC4C(O)(C(=O)OC)C1OC(C)=O)C32 (stereo not drawn),100% (inactive)
12,CNS(=O)(=O)c1cn(CC(=O)N2CCN(c3ccc(C(C)=O)cc3)CC2)cc1S(=O)(=O)NC,10% (active)
13,Cc1oc2ccc(O)c(CN(C)Cc3ccccc3)c2c1C(=O)Nc1ccccc1,105% (inactive)
14,CC(C)CN(CCNC(=O)c1cn(C)c2ccc(S(=O)(=O)N3CCOCC3)cc2c1=O)CC(C)C,82% (inactive)
15,Cc1ccc(-c2nnc(Nc3ccc(F)cc3)c3ccccc23)cc1S(=O)(=O)NC(C)C,81% (inactive)
16,Cc1cc(N2CCCCC2)nc2ccc(NC(=O)c3cccc(Cl)c3)cc12,-2% (active)
17,O=C(NCc1ccccc1Br)c1ccc(-n2cnc3cccnc32)cc1,152% (inactive)
18,CCCCOc1ccccc1CC1C(=O)Nc2ccc(Br)cc21 (stereo not drawn),3% (active)
19,CCOc1ccc(-c2c(C)nn3c(-c4ccccc4)c(C(=O)NCCOC)cnc23)cc1OCC,-6% (active)
20,COc1ccc(CCNC(=O)CSc2nc3ccccc3nc2Cc2ccc(C)cc2)cc1OC,52% (inactive)
21,Cc1ccc(C(=O)NCCSc2c(C)[nH]c3ccccc23)cc1C,19% (active)
22,Cc1ccccc1CN1C(=O)C(O)(c2c[nH]c3ccccc23)c2cc(Cl)ccc21 (stereo not drawn),-11% (active)
23,Fc1ccc(NCc2ccccc2-c2nnc(-c3ccccc3Cl)o2)cc1,89% (inactive)
24,CC(C)c1ccc2oc(-c3ccc(NC(=O)c4cccc(Br)c4)cc3)nc2c1,70% (inactive)
25,CC(Oc1ccc(/C=C(/C#N)C(=O)N2CCOCC2)cc1)C(=O)O (stereo not drawn),104% (inactive)

row,SMILES,survival
1,Cc1nc2sc(C(N)=O)c(N)c2c(-c2ccc(Br)cc2)c1C(=O)Nc1ccc(Cl)cc1,-7% (active)
2,N#Cc1c(-n2ncnc2-c2ccccc2C(F)(F)F)sc2c1CCCCC2,4% (active)
3,Cc1cc(C)n(-c2nc3ccccc3nc2Nc2ccc(N(C)C)cc2)n1,2% (active)
4,CNS(=O)(=O)c1cn(CC(=O)N2CCN(c3ccc(Cl)cc3)CC2)cc1S(=O)(=O)NC,124% (inactive)
5,CC1CCc2nc3ncn(Cc4ccccc4C#N)c(=O)c3cc2C1 (stereo not drawn),71% (inactive)
6,O=C(Nc1ccc(OCc2cc(=O)n3c4c(sc3n2)CCCC4)cc1)c1cccc(F)c1,78% (inactive)
7,O=C(Nc1ccc(N2CCN(CCOc3ccc(Cl)cc3)CC2)c(C(=O)O)c1)c1ccc(F)cc1,-3% (active)
8,O=C(CN1CCC(NC(=O)C2CCCCC2)CC1)Nc1cccc(F)c1,111% (inactive)
9,Cc1cc(C(=O)O)c2c(=O)n(C)c(=O)n(C)c2n1,81% (inactive)
10,CCN(CC)c1cc(NC2CCCCC2)c2c3c(onc13)-c1ccccc1C2=O,5% (active)
11,CCc1ccccc1NC(=O)Cn1c(SCc2ccc(F)cc2)nc2ccncc21,48% (inactive)
12,COc1ccc(-c2nc3c4ccccc4n(CC(=O)N4CCN(c5ccccc5F)CC4)c(=O)n3n2)cc1,91% (inactive)
13,COCc1[nH]nc2c1C(c1ccccc1C(F)(F)F)C(C#N)=C(N)O2 (stereo not drawn),114% (inactive)
14,COc1ccc(C(=O)N(Cc2cc(OC)c(OC)c(OC)c2)C2CCS(=O)(=O)C2)cc1Cl (stereo not drawn),86% (inactive)
15,COc1ccc(-c2cc(C(=O)Oc3cccc(C)c3C)c3ccccc3n2)cc1,12% (active)
16,O=S(=O)(c1ccccc1)c1nc(-c2cccs2)oc1SCc1ccc(F)cc1,61% (inactive)
17,CCN(C(=O)Cn1c(=O)oc2cc(Cl)ccc21)c1cccc(C(F)(F)F)c1,83% (inactive)
18,Cc1cccc(Cn2c(=O)n3nc(-c4ccccc4)nc3c3ccccc32)c1,-24% (active)
19,COc1cc(OC)cc(C(=O)Nc2cc(-c3nc4ccccc4s3)ccc2OC)c1,67% (inactive)
20,CC1CCc2c(sc(NC(=O)c3ccccc3)c2C(=O)Nc2ccccc2)C1 (stereo not drawn),64% (inactive)
21,COc1cccc(Cn2c(CNS(=O)(=O)c3ccc(F)c(Cl)c3)nc3cccnc32)c1,159% (inactive)
22,COc1ccccc1C(=O)N1c2ccccc2C(C)(c2ccc(Cl)cc2)CC1(C)C (stereo not drawn),2% (active)
23,CCc1ccc(CNC(=O)c2ccc3c(c2)nc2n3CCOC2)cc1,111% (inactive)
